# Measured values: the supplement of paper PMC3545927
# Some of the results follow. How many sequences the whole screen found active is unknown.
# Biological target: furin, P09958
# Assay: furin cleavage Z-score vs untreated control; higher = more cleavage, active = 3.5 or more, inactive = 1 or less, 8 variable residues between constant flanks
# Experimental: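 Multiplexed peptide-cDNA fusion cleavage assay. 8-mer variable peptides flanked by constant Cys-Ala (N-term) and Ala-Gly-Asn-Ala-Ser-Ala-Ser-Ala (C-term) and conjugated to a cDNA oligonucleotide were bead-immobilised via the N-terminus. They were treated with purified furin at a 1:10 enzyme:substrate ratio in 50 mM HEPES pH 7.5, 1 mM CaCl2, 100 mM NaCl for 7.5, 15 or 30 min. Released cDNA was counted by next-generation sequencing, and log counts versus no-furin controls were lowess-adjusted and converted to robust Z-scores.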
# furin, P09958, sequence (P09958 whole entry): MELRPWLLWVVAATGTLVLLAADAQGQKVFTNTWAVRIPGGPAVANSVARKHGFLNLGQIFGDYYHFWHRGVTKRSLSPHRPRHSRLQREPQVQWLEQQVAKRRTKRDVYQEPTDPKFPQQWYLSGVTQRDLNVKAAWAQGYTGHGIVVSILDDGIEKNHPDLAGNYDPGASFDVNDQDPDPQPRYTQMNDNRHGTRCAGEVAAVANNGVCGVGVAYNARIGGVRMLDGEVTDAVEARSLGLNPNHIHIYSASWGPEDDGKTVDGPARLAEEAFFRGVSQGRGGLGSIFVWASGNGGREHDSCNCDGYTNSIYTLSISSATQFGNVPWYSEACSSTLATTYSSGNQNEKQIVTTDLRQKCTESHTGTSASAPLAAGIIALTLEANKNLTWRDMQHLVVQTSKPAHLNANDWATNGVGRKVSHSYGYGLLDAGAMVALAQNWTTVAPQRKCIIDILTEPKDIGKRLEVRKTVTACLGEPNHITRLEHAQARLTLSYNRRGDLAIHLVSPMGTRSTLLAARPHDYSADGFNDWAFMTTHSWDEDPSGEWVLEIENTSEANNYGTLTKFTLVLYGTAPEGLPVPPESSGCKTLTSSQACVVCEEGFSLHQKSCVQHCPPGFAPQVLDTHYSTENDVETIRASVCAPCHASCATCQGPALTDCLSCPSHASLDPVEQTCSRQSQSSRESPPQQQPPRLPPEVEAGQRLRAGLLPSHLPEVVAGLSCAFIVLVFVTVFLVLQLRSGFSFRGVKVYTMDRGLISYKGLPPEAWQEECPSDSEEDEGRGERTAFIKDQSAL
Sequence,furin cleavage Z-score (7.5 min),furin cleavage Z-score (15 min),furin cleavage Z-score (30 min)
CAEKTTPCSGAGNASASA [HC1974],-1.24 (inactive),-0.951 (inactive),-0.151 (inactive)
CALGLLQTASAGNASASA [HC1027],-0.682 (inactive),-0.203 (inactive),0.0385 (inactive)
CAVMAQLLRIAGNASASA [HC327],-0.76 (inactive),-0.535 (inactive),-1.17 (inactive)
CAEVVTSTCVAGNASASA [HC2240],-0.298 (inactive),-0.394 (inactive),-0.1 (inactive)
CANPSVAATLAGNASASA [HC788],-2.1 (inactive),0.787 (inactive),0.461 (inactive)
CAQPHRAQRSAGNASASA [FS-1153],6.97 (active),6.29 (active),6.74 (active)
CAKNIRRGRSAGNASASA [FS-342],8.62 (active),9.43 (active),6.74 (active)
CAEYRRRGRSAGNASASA [FS-1123],4.99 (active),5.3 (active),5.5 (active)
CAEDTTPCSGAGNASASA [HC1971],0.299 (inactive),-1.06 (inactive),-0.5 (inactive)
CAADGGCSGGAGNASASA [HC811],-1.33 (inactive),-0.697 (inactive),-0.396 (inactive)
CAERVTSTWVAGNASASA [HC2173],-0.173 (inactive),-0.632 (inactive),-2.09 (inactive)
CARPVRGIHTAGNASASA [FS-3030],1.52,0.149 (inactive),3.15
CARTGRSIVYAGNASASA [FS-2465],2.57,5.05 (active),6.39 (active)
CARPRRLSTAAGNASASA [FS-3022],-0.374 (inactive),0.291 (inactive),1.13
CARPKKRAETAGNASASA [FS-1760],-0.848 (inactive),2.01,0.187 (inactive)
CARPQRLIDHAGNASASA [FS-3020],-0.401 (inactive),-0.141 (inactive),-0.235 (inactive)
CARPPRSIVTAGNASASA [FS-2439],2.64,4.75 (active),6.76 (active)
CARPPRSPDHAGNASASA [FS-2740],4.56 (active),5.51 (active),4.52 (active)
CACPNSSIVYAGNASASA [HC264],0.0997 (inactive),0.251 (inactive),-0.406 (inactive)
CARPPRSATAAGNASASA [FS-2058],1.66,4.98 (active),3.61 (active)
CARTGRSREVAGNASASA [FS-3105],0.737 (inactive),-1.37 (inactive),1.18
CAAAPGAATAAGNASASA [HC1071],-1.75 (inactive),0.135 (inactive),-1.91 (inactive)
